# Measurements as given in PubChem BioAssay AID1159580 (chemical genetic matrix, 2015).
# The campaign covered roughly 5,500 compounds. About 2,000 (36%) were called active. Inconclusive results (about 18%) are left out. Some of the results follow. Values without a mark were called inactive. No stated cut-off is given here; in the data, active means normalized growth mostly below about 0.91 (no sharp cut-off); inconclusive means no clear call, values can overlap the other calls; inactive means mostly above about 0.92.
# Assay: chemical genetic growth profiling, strain panel (AID 1159580);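 further: tested at 20 µM; growth read once vehicle control cultures reached saturation at 30 °C; 1 = growth at the plate median or of vehicle wells; lower values mean less growth of the strain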
# Settings: S. cerevisiae deletion strains, growth OD
# [1] = locus YHR030C, strain SLT2, active compounds read low
# [2] = locus YHR079C, strain IRE1, active compounds read low
# [3] = locus YJL095W, strain BCK1, active compounds read low
# [4] = locus YJR066W, strain TOR1, active compounds read low
# [5] = locus YLR113W, strain HOG1, active compounds read low
# [6] = locus YNL183C, strain NPR1, active compounds read low
# [7] = locus YOR231W, strain MKK1, active compounds read low
# [8] = locus YPL256C, strain CLN2, active compounds read low
structure (smiles),measurement,setting,value
Cc1cc2nc3c(=O)[nH]c(=O)nc-3n(CC(O)C(O)C(O)CO)c2cc1C (configuration not stated),normalized growth,"locus YAL021C, strain ccr4, active compounds read low",0.995
same,normalized growth,"locus YAL026C, strain drs2, active compounds read low",0.981
same,normalized growth,"locus YAL030W, strain snc1, active compounds read low",0.944
same,normalized growth,"locus YBL061C, strain skt5, active compounds read low",0.988
same,normalized growth,"locus YBR009C, strain hhf1, active compounds read low",0.954
same,normalized growth,"locus YBR023C, strain chs3, active compounds read low",1.01
same,normalized growth,"locus YBR171W, strain sec66, active compounds read low",0.962
same,normalized growth,"locus YBR231C, strain swc5, active compounds read low",1.01
same,normalized growth,"locus YBR279W, strain paf1, active compounds read low",1
same,normalized growth,"locus YCL011C, strain gbp2, active compounds read low",0.987
same,normalized growth,"locus YCL016C, strain dcc1, active compounds read low",1.05
same,normalized growth,"locus YCL069W, strain vba3, active compounds read low",0.959
same,normalized growth,"locus YCR088W, strain abp1, active compounds read low",0.974
same,normalized growth,"locus YDL005C, strain med2, active compounds read low",0.99
same,normalized growth,"locus YDL040C, strain nat1, active compounds read low",0.982
same,normalized growth,"locus YDR001C, strain nth1, active compounds read low",0.982
same,normalized growth,"locus YDR069C, strain doa4, active compounds read low",0.964
same,normalized growth,"locus YDR137W, strain rgp1, active compounds read low",1.05
same,normalized growth,"locus YDR159W, strain sac3, active compounds read low",0.9
same,normalized growth,"locus YDR195W, strain ref2",1.01
same,normalized growth,"locus YDR297W, strain sur2, active compounds read low",0.955
same,normalized growth,"locus YDR334W, strain swr1, active compounds read low",0.932
same,normalized growth,"locus YDR335W, strain msn5, active compounds read low",1.02
same,normalized growth,"locus YDR392W, strain spt3, active compounds read low",0.91
same,normalized growth,"locus YEL003W, strain gim4, active compounds read low",0.907 (active)
same,normalized growth,"locus YEL037C, strain rad23, active compounds read low",0.974
same,normalized growth,"locus YEL061C, strain CIN8 (second series), active compounds read low",0.962
same,normalized growth,"locus YER015W, strain faa2, active compounds read low",0.97
same,normalized growth,"locus YER016W, strain bim1, active compounds read low",0.994
same,normalized growth,"locus YER111C, strain swi4, active compounds read low",1
same,normalized growth,"locus YER155C, strain BEM2 (second series), active compounds read low",0.912
same,normalized growth,"locus YFR010W, strain ubp6, active compounds read low",0.91
same,normalized growth,"locus YGL167C, strain pmr1, active compounds read low",0.958
same,normalized growth,"locus YGL173C, strain kem1, active compounds read low",0.974
same,normalized growth,"locus YGL227W, strain vid30, active compounds read low",0.98
same,normalized growth,"locus YGL240W, strain doc1, active compounds read low",0.927
same,normalized growth,"locus YGL253W, strain hxk2, active compounds read low",1.01
same,normalized growth,"locus YHR013C, strain ard1, active compounds read low",0.992
same,normalized growth,"locus YHR027C, strain rpn1, active compounds read low",0.959
same,normalized growth,[1],0.959
same,normalized growth,[2],0.968
same,normalized growth,"locus YHR142W, strain chs7, active compounds read low",1.01
same,normalized growth,"locus YJL092W, strain hpr5, active compounds read low",0.98
same,normalized growth,"locus YJL095W, strain BCK1 (second series), active compounds read low",0.985
same,normalized growth,[3],0.966
same,normalized growth,"locus YJL115W, strain asf1, active compounds read low",0.969
same,normalized growth,"locus YJL129C, strain trk1, active compounds read low",0.996
same,normalized growth,"locus YJL154C, strain vps35, active compounds read low",0.967
same,normalized growth,"locus YJL164C, strain tpk1, active compounds read low",0.924
same,normalized growth,"locus YJL166W, strain qcr8, active compounds read low",0.94
same,normalized growth,"locus YJL187C, strain SWE1, active compounds read low",0.974
same,normalized growth,[4],0.926
same,normalized growth,"locus YKL160W, strain elf1, active compounds read low",1.03
same,normalized growth,"locus YKR026C, strain gcn3, active compounds read low",0.982
same,normalized growth,"locus YKR091W, strain srl3, active compounds read low",0.985
same,normalized growth,"locus YLL001W, strain dnm1, active compounds read low",0.95
same,normalized growth,"locus YLL026W, active compounds read low",0.973
same,normalized growth,"locus YLL041C, strain sdh2, active compounds read low",1
same,normalized growth,"locus YLR027C, strain aat2, active compounds read low",0.98
same,normalized growth,[5],0.957
same,normalized growth,"locus YLR221C, strain rsa3, active compounds read low",0.937
same,normalized growth,"locus YLR258W, strain gsy2, active compounds read low",1
same,normalized growth,"locus YLR262C, strain YPT6 (second series), active compounds read low",0.988
same,normalized growth,"locus YLR320W, strain mms22, active compounds read low",0.956
same,normalized growth,"locus YLR342W, strain FKS1, active compounds read low",0.964
same,normalized growth,"locus YLR357W, strain rsc2, active compounds read low",0.9
same,normalized growth,"locus YLR370C, strain arc18, active compounds read low",1.01
same,normalized growth,"locus YLR384C, strain iki3, active compounds read low",1.01
same,normalized growth,"locus YML120C, strain ndi1, active compounds read low",0.918
same,normalized growth,"locus YMR058W, strain fet3, active compounds read low",0.941
same,normalized growth,"locus YMR125W, strain sto1, active compounds read low",0.985
same,normalized growth,"locus YMR129W, active compounds read low",1
same,normalized growth,"locus YMR205C, strain PFK2, active compounds read low",1
same,normalized growth,"locus YMR231W, strain pep5, active compounds read low",0.968
same,normalized growth,"locus YNL071W, strain lat1, active compounds read low",0.972
same,normalized growth,[6],0.933
same,normalized growth,"locus YNL209W, strain ssb2, active compounds read low",1
same,normalized growth,"locus YNL248C, strain rpa49, active compounds read low",0.997
same,normalized growth,"locus YNL322C, strain KRE1 (second series), active compounds read low",0.996
same,normalized growth,"locus YNR049C, strain mso1, active compounds read low",0.994
same,normalized growth,"locus YOR001W, strain rrp6, active compounds read low",0.908
same,normalized growth,"locus YOR070C, strain gyp1, active compounds read low",0.984
same,normalized growth,"locus YOR080W, strain dia2, active compounds read low",0.989
same,normalized growth,"locus YOR083W, strain WHI5, active compounds read low",0.951
same,normalized growth,"locus YOR106W, strain vam3, active compounds read low",0.96
same,normalized growth,[7],0.966
same,normalized growth,"locus YOR265W, strain rbl2, active compounds read low",0.973
same,normalized growth,"locus YOR270C, strain vph1, active compounds read low",0.965
same,normalized growth,"locus YOR290C, strain snf2, active compounds read low",1.01
same,normalized growth,"locus YPL051W, strain arl3, active compounds read low",1.01
same,normalized growth,"locus YPL078C, strain atp4, active compounds read low",1.02
same,normalized growth,"locus YPL106C, strain sse1, active compounds read low",0.951
same,normalized growth,"locus YPL240C, strain hsp82, active compounds read low",0.996
same,normalized growth,[8],0.98
Cc1cc2nc3c(=O)[nH]c(=O)nc-3n(C[C@@H](O)[C@@H](O)[C@@H](O)COP(=O)(O)O)c2cc1C,normalized growth,[1],1.04
same,normalized growth,[2],1.04
same,normalized growth,[3],1.03
same,normalized growth,[4],0.966
same,normalized growth,[5],1.03
same,normalized growth,[6],0.97
same,normalized growth,[7],1.04
same,normalized growth,[8],1.04
